Source: PubChem BioAssay (National Center for Advancing Translational Sciences (NCATS))
TDP1 block = TDP1 (human) enzyme inhibition; recombinant TDP1, AlphaScreen DNA substrate cleavage; Potency, µM (titrated, usually from 130 µM), inactives show top-dose activity change, negative = inhibition, most hits filed as inhibitors; hit rate 0.28% among 350,000; note: potency is the fitted concentration of half-maximal effect; nearly all actives have a fitted effect of over 40% in size
Target sequence (Q9NUW8 whole entry, looked up): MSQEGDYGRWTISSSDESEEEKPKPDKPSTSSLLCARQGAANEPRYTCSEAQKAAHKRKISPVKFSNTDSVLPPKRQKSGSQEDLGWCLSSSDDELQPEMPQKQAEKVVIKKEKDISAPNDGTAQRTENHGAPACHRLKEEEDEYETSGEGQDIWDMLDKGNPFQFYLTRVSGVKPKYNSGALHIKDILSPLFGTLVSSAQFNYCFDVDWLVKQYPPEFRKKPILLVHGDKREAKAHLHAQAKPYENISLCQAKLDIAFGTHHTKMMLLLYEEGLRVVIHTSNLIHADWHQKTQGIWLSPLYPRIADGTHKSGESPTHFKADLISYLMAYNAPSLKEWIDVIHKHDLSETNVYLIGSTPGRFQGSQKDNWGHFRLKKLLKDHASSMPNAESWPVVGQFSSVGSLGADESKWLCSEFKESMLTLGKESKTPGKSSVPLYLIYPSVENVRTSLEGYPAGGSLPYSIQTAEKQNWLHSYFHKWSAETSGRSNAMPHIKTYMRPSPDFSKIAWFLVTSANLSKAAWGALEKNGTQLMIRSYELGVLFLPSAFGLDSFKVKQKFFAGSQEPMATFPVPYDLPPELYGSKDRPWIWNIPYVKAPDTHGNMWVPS
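Compounds were preincubated with Tdp1 (1 nM final) for 15 min at room temperature before substrate (15 nM final) started a 5 min reaction; beads (10 ug/ml final) were then added for 10 min before AlphaScreen detection.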
ELG1 repair inh = ELG1-dependent DNA repair inhibition | HEK293T ELG1-luciferase reporter, luminescence, 16 h; DNA damage induced by 5-fluorouridine | Potency, µM (doses to about 46.1 µM), without a hit: at the highest dose activity change, negative = inhibition, most hits filed as inhibitors | hit rate 2.3% among 330,000; note: potency is the fitted concentration of half-maximal effect; nearly all actives have a fitted effect of over 55% in size
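5-Fluorouridine DNA damage + compound/DMSO, 2,000 cells/well, 16 h, 37 °C/5% CO2. ONE-Glo, 30 min RT, luminescence. Readout = decrease in reporter signal.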
DT40 TDP1 CPT = growth inhibition of DT40 Tdp1-/-;hTDP1 cells with camptothecin (screen for TDP1 inhibitors); AID 686979; hit rate 12% among 420,000; chicken DT40 Tdp1-/-;hTDP1 cells + 20 nM CPT, ATP luminescence, 48 h; Potency, µM (titrated, usually from 46.2 µM), for inactives: at the highest dose activity change, negative = growth inhibition, actives largely listed as inhibitors; note: potency is the fitted concentration of half-maximal effect; nearly all actives have a fitted effect of over 55% in size
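Chicken DT40 Tdp1-/- cells stably complemented with human TDP1 were seeded at 400 cells/well in medium containing 20 nM camptothecin, exposed to pin-transferred compounds, and grown at 37 °C for at least 48 hr. Viability was read as ATP luminescence.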
DT40 TDP1 no CPT = qHTS for Inhibitors of human tyrosyl-DNA phosphodiesterase 1 (TDP1): qHTS in cells in absence of CPT | DT40 Tdp1-/- hTDP1 cells, no CPT, ATP luminescence, 48 h | Potency, µM (top dose mostly 46.2 µM), inactives show at the highest dose activity change, negative = growth inhibition, usual class: inhibitors | hit rate 15% among 420,000; note: potency is the fitted concentration of half-maximal effect; nearly all actives have a fitted effect of over 55% in size
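A cellular qHTS used chicken DT40 cells lacking endogenous Tdp1 but carrying stably transfected human TDP1. Compounds were applied without camptothecin, and cell growth kinetics were judged by ATP-dependent luminescence after ≥48 hr.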
Giardia kill = Giardia lamblia killing | Giardia lamblia trophozoite viability | activity change, % at 7.66 µM, hits read low | hit rate 0.15% among 340,000 | AID 540267; in the data active = activity change below about -80%; inconclusive = between about -30% and that limit;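 note: parasites exposed to compound for two days anaerobically before the ATP read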
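Anaerobic 48 hrs incubation at 37 deg C of 100 trophozoites/well with test compounds; ATPLite 1-Step luminescence, 15-30 min RT, reports cellular ATP as viability.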
IL1B secr inh = inhibitors of inflammasome signaling (IL-1 beta secretion); THP-1 LPS/ATP IL-1B secretion, AlphaLISA, 16 h; stronger effect = lower value; activity change, % at 57.5 µM; hit rate 4.7% among 360,000; in the data active = activity change below about -50%; inconclusive = mostly about -30% to -49%
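Secreted IL-1B measured by AlphaLISA bead assay after 16 h compound exposure of THP-1 cells; compounds (final up to 57.5 uM) added 1 h before LPS (250 ng/mL) and ATP (1.25 mM) stimulation; lower signal means less secretion.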
* marks the source's active call; other numbers are inactive results; [ ] = remark or other dose. Most compounds without a hit are left out; they make up all but 19% or so of the library. Unless noted, calls come from the whole dose curve; as a rule, active = well fitted curve in the direction sought with a large enough effect; inconclusive = small, poorly fitted or top-dose-only effect, or another doubt; inactive = no such curve, though single readings can be large; an effect the other way counts as inactive or inconclusive. % is set by controls: 0 for no effect and ±100 for the full control effect.

For CCc1nnc(NC(=O)c2nc(S(=O)(=O)Cc3ccccc3)ncc2Cl)s1 the results were TDP1 block 3%, ELG1 repair inh inconclusive, DT40 TDP1 CPT 18µM*, DT40 TDP1 no CPT 18µM*, Giardia kill -16 and IL1B secr inh -100*.
`CN(C(=O)c1ccc(NC(=O)C2CCCN(C(=O)OC(C)(C)C)C2)cc1)C1CC1` (stereo unspecified) gave TDP1 block 3%, ELG1 repair inh inconclusive, DT40 TDP1 CPT inconclusive, DT40 TDP1 no CPT inconclusive, Giardia kill -15 and IL1B secr inh 8.
`Cc1ccc(OCC(=O)Nc2c(Cl)ccc3nsnc23)cc1C` gave TDP1 block 7%.
`CCN(CC(=O)NC1CCS(=O)(=O)C1)C(=O)c1ccc(OC)c([N+](=O)[O-])c1` (stereo unspecified) gave TDP1 block 1%, ELG1 repair inh 13%, DT40 TDP1 CPT 2%, DT40 TDP1 no CPT 16%, Giardia kill 30 and IL1B secr inh 8.
`COc1ccc(OC)c(CN2CCN(C(=O)CCC(=O)c3cccs3)CC2)c1` gave ELG1 repair inh -22%, DT40 TDP1 CPT inconclusive, DT40 TDP1 no CPT -3%, Giardia kill -11 and IL1B secr inh 9.
CCOc1cc(NC(=O)CCl)c(OCC)cc1NC(=O)CCl was read as TDP1 block -2%, ELG1 repair inh inconclusive, DT40 TDP1 CPT 2.9µM*, DT40 TDP1 no CPT 1.2µM*, Giardia kill 37 and IL1B secr inh -81*.
Screening C=CCN1C(=O)c2ccc(C(=O)NCCc3ccc(OC)c(OC)c3)cc2C1=O returned TDP1 block 4%[56.1 µM], ELG1 repair inh 0%, DT40 TDP1 CPT 6%, DT40 TDP1 no CPT -1%, Giardia kill -10 and IL1B secr inh -3.
`O=C(Nc1ccc(C(=O)O)cc1)/C(=C\c1ccccc1)NC(=O)c1ccccc1` gave TDP1 block 6%, ELG1 repair inh 8%, DT40 TDP1 CPT 3%, DT40 TDP1 no CPT -6%, Giardia kill 7 and IL1B secr inh 0.
`Cc1cccc(NC(=O)c2ccc(Cl)c(S(=O)(=O)N3CCc4ccccc43)c2)n1` gave TDP1 block 2%, ELG1 repair inh inconclusive, DT40 TDP1 CPT 23µM*, DT40 TDP1 no CPT inconclusive, Giardia kill -17 and IL1B secr inh -13.
COC(=O)c1ccc(-n2c(C)cc(C(=O)CSc3ccc(NC(C)=O)cc3)c2C)cc1 was read as TDP1 block 8%, ELG1 repair inh inconclusive, DT40 TDP1 CPT inconclusive, DT40 TDP1 no CPT 23µM*, Giardia kill 0 and IL1B secr inh -21.
`COc1cccc2[nH]c3c(N4CC(C)CC(C)C4)ncnc3c12` (stereo unspecified) gave TDP1 block 6% and ELG1 repair inh 15µM*.
`Nc1nonc1C(=O)NCCNCc1ccccc1OCc1ccc(F)cc1` gave TDP1 block 4%, ELG1 repair inh 0%, DT40 TDP1 CPT 23µM*, DT40 TDP1 no CPT 16µM*, Giardia kill -10 and IL1B secr inh -29.
`CC1(C(=O)Nc2ccc(F)c(Cl)c2)Cc2c(-c3ccccc3)ccnc2O1` (stereo unspecified) gave DT40 TDP1 CPT inconclusive, DT40 TDP1 no CPT inconclusive and IL1B secr inh -11.
For CCOC(=O)C1CCN(S(=O)(=O)c2ccc3c(c2)CCN3C(=O)C2CCC2)CC1 the results were TDP1 block 0%, ELG1 repair inh inconclusive, DT40 TDP1 CPT -2%, DT40 TDP1 no CPT -18%, Giardia kill -25 and IL1B secr inh 29.
`CCOc1ccccc1NC(=O)C1CCN(S(=O)(=O)c2c(C)noc2/C=C/c2ccco2)CC1` gave TDP1 block 5%, DT40 TDP1 CPT inconclusive and DT40 TDP1 no CPT 18µM*.
For COCCN(C(=O)CNC(=O)c1cccs1)C(C(=O)NC(C)(C)C)c1ccccc1 (stereo unspecified) the results were TDP1 block -1%, ELG1 repair inh 2%, DT40 TDP1 CPT -3%, DT40 TDP1 no CPT 17%, Giardia kill -6 and IL1B secr inh 7.
CCOC(=O)N1CCc2c(sc3c2C(=O)NC(c2ccc(C(=O)OC)cc2)N3)C1 (stereo unspecified) was read as TDP1 block 0%, DT40 TDP1 CPT 7.3µM* and DT40 TDP1 no CPT 13µM*.
`O=C(N/N=C/c1cccc2nccnc12)c1ccncc1` gave TDP1 block 7%, ELG1 repair inh 3%, DT40 TDP1 CPT inconclusive, DT40 TDP1 no CPT inconclusive, Giardia kill 9 and IL1B secr inh 33.
For O=C(NCCc1ccc(Cl)cc1)c1ccc2c(c1)N(Cc1ccc(Cl)cc1)C(=O)CS2 the results were TDP1 block -3%, DT40 TDP1 CPT inconclusive and DT40 TDP1 no CPT inconclusive.
For O=C(c1ccc(S(=O)(=O)Nc2ccccc2F)cc1)N1CCCCCC1 the results were TDP1 block -4%[0.505 µM], ELG1 repair inh 6%, DT40 TDP1 CPT -1%, DT40 TDP1 no CPT -4%, Giardia kill 4 and IL1B secr inh 17.
`CCn1cnc2cc(NCc3cccs3)ccc21` gave TDP1 block -4%, ELG1 repair inh inconclusive, DT40 TDP1 CPT -25%, DT40 TDP1 no CPT 3%, Giardia kill -3 and IL1B secr inh -2.
`Nc1cccc2c1C(=O)N(C(=O)/C=C/c1cccc(F)c1)C2=O` gave TDP1 block 3%, ELG1 repair inh 0%, DT40 TDP1 CPT inconclusive, DT40 TDP1 no CPT inconclusive, Giardia kill -6 and IL1B secr inh -70*.
`Cc1ccc(C(C(=O)NC2CCCCC2)N(C)Cc2ccccc2)cc1` (stereo unspecified) gave TDP1 block 6%, DT40 TDP1 CPT inconclusive and DT40 TDP1 no CPT inconclusive.
Screening CN1Cc2c(N3CCOCC3)nc3sc(C(=O)c4ccccc4)c(N)c3c2CC1(C)C returned TDP1 block 8%, ELG1 repair inh inconclusive, DT40 TDP1 CPT 16µM*, DT40 TDP1 no CPT inconclusive, Giardia kill -12 and IL1B secr inh -10.
Screening CCOC(=O)N1CCc2c(sc(NC(=O)c3ccc(S(=O)(=O)N4CCCC4)cc3)c2C#N)C1 returned TDP1 block 5%, ELG1 repair inh 16µM*, DT40 TDP1 CPT 21µM*, DT40 TDP1 no CPT 15µM*, Giardia kill 5 and IL1B secr inh 11.
CC(C)c1ccc(C(=O)CN2C(=O)NC3(CCc4ccccc43)C2=O)cc1 (stereo unspecified) was read as TDP1 block 3%, ELG1 repair inh -9%, DT40 TDP1 CPT inconclusive, DT40 TDP1 no CPT 21µM*, Giardia kill 1 and IL1B secr inh inconclusive.
`NC(=S)NN=C1c2ccccc2-c2c(F)c(F)c(F)c(F)c21` gave DT40 TDP1 CPT 7.3µM*, DT40 TDP1 no CPT 12µM*, Giardia kill -15 and IL1B secr inh -111*.
COc1cccc(NC(=O)Cn2c(=O)n(C)c(=O)c3sc4c(c32)COC(C)(C)C4)c1 was read as TDP1 block 7%, ELG1 repair inh -23%, DT40 TDP1 CPT 2%, DT40 TDP1 no CPT 3%, Giardia kill -19 and IL1B secr inh 40.
